The subject of this test is MIWI (PIWIL1) piRISC loaded with L1MC piRNA (30 nt). In words: pre-steady-state target cleavage rate (min^-1); MIWI and MILI are mouse PIWI proteins and EfPiwi is from a freshwater sponge; tags in brackets are library labels; higher = faster piRNA-guided slicing of the target. Conditions: guide: L1MC piRNA 5'p-UAACUAAAUACUAUGCAAGCUGUAGGUCCU
The gist of the method:
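At 33 °C in HEPES–potassium acetate buffer, a transcribed, DNA-blocked target RNA library […] was exposed for 0–8 or 0–960 min to 1 nM active affinity-purified piRISC carrying a single synthetic guide, with or without 500 nM GTSF1 partner protein. Uncleaved targets were sequenced and normalised to depth and to weakly complementary targets. With three trials pooled and k3 capped at 0.0001 min^-1, a burst-and-steady-state fit produced the pre-steady-state cleavage rate.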

The mark [1] stands for this setting: auxiliary factor: 500 nM mouse GTSF1.
Setting [2] is: auxiliary factor: none (no GTSF1).

± gives the standard deviation. In all, about 8,200 sequences were measured (“pre-steady-state target cleavage rate”: median about 0.024, highest 2% from about 1.3 on). The entries come from a sample that favours the highest values as a whole.
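Further: 1 nM active piRISC with 0.1 nM target library at 33 °C single turnover.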

Take UCCACCUACUCGUUGCAUAGUAUUUAGUAA: the “pre-steady-state target cleavage rate” value by setting is: under setting [1], 0.406 ± 0.031; under setting [2], 0.00745 ± 0.0019.

As to UCCACCUACAGCUUCGCAUAGUAUUUAGUUA, the “pre-steady-state target cleavage rate” value is, setting by setting: under setting [1], 0.911 ± 0.056; under setting [2], 0.0118 ± 0.0027.

Consider UCCACCUACAGCUUGCAAAGUAUUUAGUUA, for which the “pre-steady-state target cleavage rate” value is 0.937 ± 0.044 under setting [1] and 0.0318 ± 0.0069 under setting [2].

UCCACCUCACAGCUUGCAUAGUAUUUAGUUA: the “pre-steady-state target cleavage rate” value reads like this: under setting [1], 1.06 ± 0.051; under setting [2], 0.0701 ± 0.012.

Regarding UCCUGGAUGAGCUUGCAUAGUGUUUAGUUA, the “pre-steady-state target cleavage rate” value under setting [1] was 0.708 ± 0.06 and the “pre-steady-state target cleavage rate” value under setting [2] came to 0.0494 ± 0.01.

UCGACCUACAGCUUGCAAGUAUUUAGUUA: the “pre-steady-state target cleavage rate” value was determined as 0.427 ± 0.038 under setting [1] and 0.00682 ± 0.0023 under setting [2].

UCCACGAACAGCUUGCAUAGUAUUUAGAAA: the “pre-steady-state target cleavage rate” value under setting [1] was found to be 0.328 ± 0.039 and the “pre-steady-state target cleavage rate” value under setting [2] came out at 0.00702 ± 0.0022.

Regarding UCCUGGAUGUGCUUGCAUAGUAUUUAUGUUA, the “pre-steady-state target cleavage rate” value under setting [1] came to 0.202 ± 0.026 and the “pre-steady-state target cleavage rate” value under setting [2] stood at 0.0215 ± 0.0052.

Regarding UCGACCUACAGCUUGGAUAGUAUUUAGUUA, the “pre-steady-state target cleavage rate” value reads like this: under setting [1], 1.72 ± 0.055; under setting [2], 0.0599 ± 0.01.

In the case of UGGACCUACUGCUUGCAUAGUAUUUAGUAA, the “pre-steady-state target cleavage rate” value reads like this: under setting [1], 0.708 ± 0.039; under setting [2], 0.0421 ± 0.008.

Turning to UGGUCCUACAGCUUGCUUAGUAUUUAGUUA, the “pre-steady-state target cleavage rate” value was 1.21 ± 0.035 under setting [1] and 0.0478 ± 0.0087 under setting [2].

Regarding UCCUCACUACAGCUUGCAUAGUAUUUAGUUA, the “pre-steady-state target cleavage rate” value runs as follows: under setting [1], 0.676 ± 0.03; under setting [2], 0.0551 ± 0.0082.

On to UCGACCUCACAGCUUGCAUAGUAUUUAGUUA, for which the “pre-steady-state target cleavage rate” value by setting is: under setting [1], 1.38 ± 0.05; under setting [2], 0.0855 ± 0.017.

Turning to UCCUCCUACAGCUUGCAAAGUUUUUAGUUA, the “pre-steady-state target cleavage rate” value runs as follows: under setting [1], 0.352 ± 0.029; under setting [2], 0.0137 ± 0.0033.

As to UCCUGCUACAGGUUGCAUAGUAUUUAGUUA, the “pre-steady-state target cleavage rate” value under setting [1] worked out at 1.03 ± 0.037 and the “pre-steady-state target cleavage rate” value under setting [2] came out at 0.0257 ± 0.0052.

In the case of UCGACCUACACGUUGCAUAGUAUUUUCAAA, the “pre-steady-state target cleavage rate” value under setting [1] amounted to 0.224 ± 0.036.

Regarding UGGACCUACAGGUUGCAUAGUAAUUAGUUA, the “pre-steady-state target cleavage rate” value stood at 0.731 ± 0.055 under setting [1] and 0.0177 ± 0.0042 under setting [2].

UGCACGUACAGCUUGCAUAGUAUUUAGUUA: the “pre-steady-state target cleavage rate” value under setting [1] was determined as 1.26 ± 0.045 and the “pre-steady-state target cleavage rate” value under setting [2] turned out to be 0.0736 ± 0.01.

Regarding UCGACCUACAGGUUGCAUAGUAUUUACAAA, under setting [1], the “pre-steady-state target cleavage rate” value was determined as 0.183 ± 0.026.

Regarding UCCUGGAUCAGCUUGCUAUAGUAUUUAGUUA, the “pre-steady-state target cleavage rate” value under setting [1] turned out to be 0.00584 ± 0.0043.

Turning to UCCAGCUACAGCUUGCAUAGUAAUUAGUUA, the “pre-steady-state target cleavage rate” value is, setting by setting: under setting [1], 0.475 ± 0.038; under setting [2], 0.0163 ± 0.0027.

On to UCCUGCUACAGCUUGCAUAGUAUAAUGUAA, for which the “pre-steady-state target cleavage rate” value under setting [1] stood at 0.188 ± 0.038.

Regarding UCCUCCUACAGCUCUGCAUAGUAUUUAGUUA, the “pre-steady-state target cleavage rate” value is 1.03 ± 0.044 under setting [1] and 0.0182 ± 0.0041 under setting [2].

On to AGGACCUACAGUUGCAUAGUAUUUAGUUA, for which the “pre-steady-state target cleavage rate” value under setting [1] was determined as 0.988 ± 0.07 and the “pre-steady-state target cleavage rate” value under setting [2] was determined as 0.0102 ± 0.0034.

With UCCUCCUACAGCGUUGCAUAGUAUUUAGUUA, the “pre-steady-state target cleavage rate” value under setting [1] amounted to 0.96 ± 0.057 and the “pre-steady-state target cleavage rate” value under setting [2] amounted to 0.0256 ± 0.0045.

In the case of UCCACCUACUGCUUGCAUAGUAUUUAGUUA, the “pre-steady-state target cleavage rate” value is, setting by setting: under setting [1], 0.697 ± 0.027; under setting [2], 0.0467 ± 0.0067.

As to UCCUGGAUCAGCAUGCAUAGUAUUUACAAA, the “pre-steady-state target cleavage rate” value under setting [1] amounted to 0.156 ± 0.034.

Take AGGACCAUCAGCUUGCAUAGUAUUUAGUUA: the “pre-steady-state target cleavage rate” value is 1.3 ± 0.048 under setting [1] and 0.0926 ± 0.017 under setting [2].

Regarding UGGACGUACAGCUUGCAUAGUAAUUAGUUA, the “pre-steady-state target cleavage rate” value runs as follows: under setting [1], 0.725 ± 0.048; under setting [2], 0.0371 ± 0.0089.

As to UGGACCUACUGCUUGCAUAGUAAUUAGUUA, the “pre-steady-state target cleavage rate” value reads like this: under setting [1], 0.866 ± 0.04; under setting [2], 0.033 ± 0.0084.

In the case of UCCUGGUACAGCUUGCAUAGUAUUUGGUUA, the “pre-steady-state target cleavage rate” value runs as follows: under setting [1], 0.449 ± 0.037; under setting [2], 0.0417 ± 0.0074.

With UGGACCUACACCUUGCUUAGUAUUUAGUUA, the “pre-steady-state target cleavage rate” value came to 1.1 ± 0.062 under setting [1] and 0.0262 ± 0.0061 under setting [2].

With UGGACCUACACCUUGCAUAGUAUUUUCAAA, the “pre-steady-state target cleavage rate” value runs as follows: under setting [1], 0.327 ± 0.05; under setting [2], 0.00389 ± 0.0023.

For the sequence UGGAGCUACAGCUUGCAUAGUAUUUUGUUA, the “pre-steady-state target cleavage rate” value is, setting by setting: under setting [1], 0.992 ± 0.05; under setting [2], 0.0525 ± 0.0077.

For UCGUCGUACAGCUUGCAUAGUAUUUAGUUA, the “pre-steady-state target cleavage rate” value is, setting by setting: under setting [1], 1.31 ± 0.067; under setting [2], 0.0685 ± 0.012.

Regarding UCCUGCUACAGCUUGCAUAGUAUUUUAGUUA, the “pre-steady-state target cleavage rate” value reads like this: under setting [1], 0.817 ± 0.067; under setting [2], 0.0107 ± 0.0028.

For the sequence UCCUGGAACAGCAUGCAUAGUAUUUACUUA, the “pre-steady-state target cleavage rate” value amounted to 0.446 ± 0.045 under setting [1] and 0.0279 ± 0.0094 under setting [2].

Take UCCUGGUACAGCUAGCAUAGUAUUAAGUUA: the “pre-steady-state target cleavage rate” value stood at 0.378 ± 0.051 under setting [1] and 0.00772 ± 0.0027 under setting [2].

Consider UCCUGGUACAGCUUGCAUAGUUUAUAGUUA, for which the “pre-steady-state target cleavage rate” value was determined as 0.0594 ± 0.017 under setting [1] and 0.0135 ± 0.004 under setting [2].

Turning to UCGACGUACAGCUUGCAUAGUAUUUAGUUA, the “pre-steady-state target cleavage rate” value is, setting by setting: under setting [1], 1.56 ± 0.046; under setting [2], 0.0711 ± 0.011.

For AGGACCUACAGCAUGCAUAGUAUUUACAAA, the “pre-steady-state target cleavage rate” value came out at 0.526 ± 0.066 under setting [1] and 0.00349 ± 0.0032 under setting [2].

As for UCCACUCUACAGCUUGCAUAGUAUUUAGUUA, the “pre-steady-state target cleavage rate” value reads like this: under setting [1], 0.884 ± 0.029; under setting [2], 0.0688 ± 0.012.

In the case of UCGUCCUACAGCUUGCUUAGUAUUUAGUUA, the “pre-steady-state target cleavage rate” value under setting [1] turned out to be 1.43 ± 0.047 and the “pre-steady-state target cleavage rate” value under setting [2] stood at 0.0358 ± 0.0073.

Consider AGCAGCUACAGCUUGCAUAGUAUUUAGUUA, for which the “pre-steady-state target cleavage rate” value was 1.37 ± 0.067 under setting [1] and 0.079 ± 0.016 under setting [2].

As for UGGACCGACAGCUUGCAUAGUAUUUAGUUA, the “pre-steady-state target cleavage rate” value was 1.45 ± 0.076 under setting [1] and 0.0713 ± 0.013 under setting [2].

Consider UCCACCUACAGCGUGCAUAGUAUUUAGUUA, for which the “pre-steady-state target cleavage rate” value under setting [1] was found to be 1.06 ± 0.04 and the “pre-steady-state target cleavage rate” value under setting [2] stood at 0.0325 ± 0.0056.

AGGACCUACAGCUACGAUAGUAUUUAGUAA: the “pre-steady-state target cleavage rate” value under setting [1] came out at 0.153 ± 0.045.

In the case of UCCUGGAUGUCGAUGCAUAGUAUUGAGUUA, the “pre-steady-state target cleavage rate” value under setting [1] is 0.02 ± 0.006.

Turning to UCGAGCUACAGCUUGCAUAGUAUUUAGAUA, the “pre-steady-state target cleavage rate” value is, setting by setting: under setting [1], 0.443 ± 0.041; under setting [2], 0.0206 ± 0.0046.

As to UCCACCUACAGCUUGCUUAGUAUUAAGUUA, the “pre-steady-state target cleavage rate” value was found to be 0.31 ± 0.03 under setting [1] and 0.00763 ± 0.0016 under setting [2].

With UCCUGCUACAGCUUGGAUAGUAUUUAGUUA, the “pre-steady-state target cleavage rate” value under setting [1] came out at 1.29 ± 0.12 and the “pre-steady-state target cleavage rate” value under setting [2] worked out at 0.0507 ± 0.0096.

As for UCCUCCUACAGCAUGCAUAGUAUAUAGUUA, the “pre-steady-state target cleavage rate” value runs as follows: under setting [1], 0.786 ± 0.042; under setting [2], 0.00795 ± 0.0022.

In the case of UCCUCCUACAGCUUAGCAUAGUAUUUAGUUA, the “pre-steady-state target cleavage rate” value under setting [1] turned out to be 1.31 ± 0.054 and the “pre-steady-state target cleavage rate” value under setting [2] amounted to 0.0108 ± 0.0023.

UCGACCUACUGCUUGGAUAGUAUUUAGUUA: the “pre-steady-state target cleavage rate” value is, setting by setting: under setting [1], 1.67 ± 0.068; under setting [2], 0.0575 ± 0.0089.

For UCGACCUACAGCAUGGAUAGUAUUUAGUUA, the “pre-steady-state target cleavage rate” value under setting [1] was 1.59 ± 0.076 and the “pre-steady-state target cleavage rate” value under setting [2] came to 0.0294 ± 0.005.

Turning to UCCUGCUACAGCUUGCAUAGUAUAUUGUUA, the “pre-steady-state target cleavage rate” value was 0.377 ± 0.037 under setting [1] and 0.0123 ± 0.0026 under setting [2].

For the sequence AGUACCUACAGCUUGCAUAGUAUUUAGUUA, the “pre-steady-state target cleavage rate” value under setting [1] worked out at 1.23 ± 0.064 and the “pre-steady-state target cleavage rate” value under setting [2] was found to be 0.0796 ± 0.013.

Take UCCUGGAACAGCUAGCAUAGUAUUUAGUUA: the “pre-steady-state target cleavage rate” value was found to be 0.836 ± 0.027 under setting [1] and 0.022 ± 0.0049 under setting [2].

As to UCCUGCAACAGCUUGCAUAGUAUUUAGUUA, the “pre-steady-state target cleavage rate” value runs as follows: under setting [1], 1.57 ± 0.12; under setting [2], 0.0696 ± 0.017.

For UCCUCCUACAGCUUGCAUAGCUAUUUAGUUA, the “pre-steady-state target cleavage rate” value under setting [1] came out at 0.0221 ± 0.01.

Take UGGACCUUACAGCUUGCAUAGUAUUUAGUUA: the “pre-steady-state target cleavage rate” value is, setting by setting: under setting [1], 1.58 ± 0.095; under setting [2], 0.0853 ± 0.016.

Turning to UCCUGGAACAGCUUGCAUAGUAUUUAAGUUA, the “pre-steady-state target cleavage rate” value by setting is: under setting [1], 0.549 ± 0.034; under setting [2], 0.0597 ± 0.014.

As to UCCUGGAACAGCUUGUAUAGUAUUUAGUUA, the “pre-steady-state target cleavage rate” value is, setting by setting: under setting [1], 1.37 ± 0.056; under setting [2], 0.0564 ± 0.012.
